Source: PubChem (National Center for Advancing Translational Sciences (NCATS))
Rows were chosen to be rich in hits. Some 5.7% of all compounds tested hit in one or more screens of this group.
JMJD2A Tudor: qHTS Assay for Inhibitors of JMJD2A-Tudor Domain | Lysine-specific demethylase 4A (Homo sapiens), O75164 | AlphaScreen JMJD2A-Tudor / H3K4me3 peptide binding | Potency, µM (series often up to 114 µM), without a hit: at the highest dose activity change, negative = inhibition, usual class: inhibitors | 390,000 compounds, 4.4% hits; also: potency is read from the fitted curve at half-maximal effect; % is scaled to controls: 0 for no effect and ±100 for the full control effect; nearly all actives have a fitted effect of over 50% in size
L3MBTL1 inh: qHTS Assay for the Inhibitors of L3MBTL1. AlphaScreen L3MBTL1–H3K9me1 peptide binding. AID 485360, 2010. 230,000 compounds, 0.66% hits. Potency, µM (doses to about 57.1 µM), without a hit: top-dose activity, negative = inhibition, most hits filed as inhibitors. Lethal(3)malignant brain tumor-like protein 1 (Homo sapiens), Q9Y468; also: potency is read from the fitted curve at half-maximal effect; % is scaled to controls: 0 for no effect and ±100 for the full control effect; nearly all actives have a fitted effect of over 60% in size
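L3MBTL1 50 nM + b-AHA-H3(1-15)K9me1 75 nM, 30 min RT; compound added, 30 min RT; streptavidin donor/Ni-chelate acceptor beads 10 ug/mL each final, 30 min RT dark; AlphaScreen read.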
BAZ2B block: qHTS Assay for Inhibitors of BAZ2B | Potency, µM (highest dose often 114 µM), for inactives: at the highest dose activity change, negative = inhibition, usual class: inhibitors | AlphaScreen BAZ2B-H3K14Ac peptide displacement | Bromodomain adjacent to zinc finger domain protein 2B (Homo sapiens), Q9UIF8 | 360,000 compounds, 4.4% hits; also: potency is read from the fitted curve at half-maximal effect; % is scaled to controls: 0 for no effect and ±100 for the full control effect; nearly all actives have a fitted effect of over 60% in size
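Inhibition is scored as reduced AlphaScreen emission. The BAZ2B/b-H3(5-23)K14Ac complex (50 nM each) in PBS pH 7.4, 0.01% Tween-20 meets compound (up to 110 uM) for 30 min at RT before bead addition.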
PI5P4K alpha inh: qHTS for Inhibitors of phosphatidylinositol 5-phosphate 4-kinase (PI5P4K); PI5P4Kalpha enzyme, ADP-Glo luminescence, 60 min; active compounds read low; max response, %; 330,000 compounds, 1.2% hits; AID 652105, 2013; active = max response of -50% or lower; inconclusive = between -30% and -50%; inactive = -30% or higher; also: value at the top dose of about 77 µM; % is scaled to controls: 0 for no effect and ±100 for the full control effect
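PI5P4Kalpha ADP-Glo assay; 5 microM ATP final; 60 min RT reaction; HEPES pH 7.4/EGTA/CHAPS, 5% DMSO; controls lacking substrate or enzyme; luminescent end-point.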
HP1b chromo inh: HTS for Inhibitors of HP1-beta Chromodomain Interactions with Methylated Histone Tails; AlphaScreen HP1-beta / biotin-H3K9me3 peptide binding; 390,000 compounds, 0.56% hits; Chromobox protein homolog 1 (Homo sapiens), P83916; Potency, µM (highest dose often 114 µM), for the others: at the highest dose activity change, negative = inhibition, hits mostly inhibitors; also: potency is read from the fitted curve at half-maximal effect; nearly all actives have a fitted effect of over 70% in size
Target sequence (P83916 whole entry, looked up): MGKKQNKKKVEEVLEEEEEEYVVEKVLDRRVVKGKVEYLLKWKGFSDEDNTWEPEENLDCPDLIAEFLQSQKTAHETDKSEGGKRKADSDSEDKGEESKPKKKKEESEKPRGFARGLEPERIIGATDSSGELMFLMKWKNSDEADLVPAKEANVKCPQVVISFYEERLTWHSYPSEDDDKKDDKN
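HP1-beta protein (50 nM final) preincubated 30 min at room temperature with biotinylated H3(1-18)K9me3 peptide (50 nM) in PBS pH 7.4, 0.01% Tween-20, then compound added for 30 min. AlphaScreen streptavidin donor/nickel chelate acceptor beads (10 ug/mL final), 30 min dark, luminescence read.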
JMJD2E inh: qHTS Assay for Inhibitors of Human Jumonji Domain Containing 2E (JMJD2E). AID 2147, 2009. 230,000 compounds, 1.6% hits. Potency, µM (titrated, usually from 57.1 µM), for the others: at the top dose activity change, negative = inhibition, hits mostly inhibitors. JMJD2E catalytic domain, FDH-coupled NADH fluorescence (FDH is formaldehyde dehydrogenase). Lysine-specific demethylase 4E (Homo sapiens), B2RXH2; active = well fitted inhibition curve with a large enough effect, not every such curve was filed as active; inconclusive = small, poorly fitted or top-dose-only effect, or another doubt; inactive = no such curve, though single readings can be large or run the other way;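 also: potency is read from the fitted curve at half-maximal effect; 0% = wells with enzyme and -100% = buffer wells without enzyme; nearly all actives have a fitted effect of over 50% in size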
Target sequence (B2RXH2 1-337 limits assumed): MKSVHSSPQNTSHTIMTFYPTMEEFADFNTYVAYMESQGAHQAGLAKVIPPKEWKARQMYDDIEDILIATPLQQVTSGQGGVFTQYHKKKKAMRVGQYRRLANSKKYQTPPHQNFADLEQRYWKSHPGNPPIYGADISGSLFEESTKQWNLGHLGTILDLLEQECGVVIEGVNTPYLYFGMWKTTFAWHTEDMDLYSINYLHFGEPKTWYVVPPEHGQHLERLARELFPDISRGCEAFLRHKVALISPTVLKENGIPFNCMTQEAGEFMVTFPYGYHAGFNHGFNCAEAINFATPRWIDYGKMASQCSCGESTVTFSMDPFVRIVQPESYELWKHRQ
An asterisk follows results filed as active; ? = inconclusive; · = not tested or not shown; ! = not active in a repeat; [ ] = another dose, or the depositor's remark. Unless noted, calls follow the shape of the dose curve; as a rule, active = well fitted inhibition curve with a large enough effect; inconclusive = small, poorly fitted or top-dose-only effect; inactive = no such curve, though single readings can be large or run the other way.

SMILES	JMJD2A Tudor	L3MBTL1 inh	BAZ2B block	PI5P4K alpha inh	HP1b chromo inh	JMJD2E inh
CC(=O)OCC1=C(C(=O)O)N2C(=O)[C@@H](NC(=O)Cc3cccs3)[C@H]2SC1	79µM*	?	50µM*	?	-10%	-29%
Cc1cc(=O)n(Cc2ccco2)c(=S)[nH]1	·	·	·	1	·	·
CCN(C(=O)CSc1nc2ccccc2n1CC(=O)N1CCCC(C)C1)c1ccccc1 (centres undefined)	-24%	·	-5%	·	44%	·
COc1ccc(-c2cn3c(n2)sc2cc(C(=O)Nc4ccc(C)c(Cl)c4)ccc23)cc1	6%	·	5%	·	23%	·
Cc1nn(-c2ccccc2)c(C)c1/C=N/N1CCN(c2ccccc2)CC1	20µM*	-14%	?	·	-13%	4%
Cc1c(CC(=O)O)c(=O)oc2c(C)c(OCc3ccccc3)ccc12	-7%	·	4%	4	37%	·
COc1ccc(O)c(/C=N/NC(=O)c2ccc(OCc3cccc(Br)c3)cc2)c1	35µM*	-3%	?	·	19%	-27%
COc1ccccc1CNCC(=O)Nc1ccc(C#N)cc1	?	·	50µM*	9	-21%	·
COCCNC(=O)CCC(=O)NNc1nc2ccccc2c2nc(C)nn12	79µM*	·	4%	0	33%	1%
O=S(=O)(NCCSc1nnnn1-c1ccccc1)c1ccc(F)cc1	-5%	·	-2%	·	43%	·
COc1ccc(NC(=O)c2cc3nc(-c4ccc(C)c(C)c4)cc(C(F)(F)F)n3n2)cc1	2%	·	8%	·	52%	·
CN=c1scc(-c2ccccc2F)n1/N=C/c1ccc[nH]1	50µM*	·	32µM*	-25	40µM*	-8%
COc1ccc(N(C(=O)c2ccco2)C(C(=O)NC2CCCC2)c2ccc(N(C)C)cc2)cc1 (centres undefined)	?	·	50µM*	0	-26%	-2%
COc1ccc(OCCN(C)CC(=O)Nc2ccccc2SC)cc1	11%	·	6%	-1	36%	·
CCOC(=O)C1CCCN(C2CC(=O)N(c3ccc(N4C(=O)CC(N5CCCC(C(=O)OCC)C5)C4=O)cc3)C2=O)C1 (centres undefined)	-3%	-1%[11.4 µM]	50µM*	-1	42%	-4%
CN(CCOCCOc1ccc2ccccc2c1)Cc1ccccc1	-18%	·	-15%	0	74%	0%
O=C1NC(=O)C(c2ccccc2[N+](=O)[O-])=C1Nc1ccc(O)c(Cl)c1	?	·	50µM*	?	-4%	-2%
Cc1ccc(-n2[nH]c(=O)c3cccnc32)cc1	-11%	9%	-6%	·	15%	7%
O=C(NCc1ccco1)c1sc(=S)n2c1[nH]c(=O)c1ccccc12	50µM*	-20%	?	·	?	2%
CC1=C(C(=O)Nc2cccc(C(F)(F)F)c2)C2(CCCCCC2)OC1=O	17%	·	4%	·	16%	·
COc1ccccc1CNC(=O)CCn1cnc2ccccc2c1=O	56µM*	·	50µM*	·	?	·
CS(=O)(=O)c1cccc(C(=O)Nc2nnc(C3=COCCO3)o2)c1	3.2µM*	?	18µM*	0	75%	·
COC(=O)C1=C(C)N(Cc2ccc(C)cc2)C(=O)/C1=C\c1ccc(O)c(OC)c1	25µM*	-20%	50µM*	1	22µM*	-28%
COc1ccc2c(c1)NC(C)(C)C=C2C	63µM*	-21%	40µM*	?	45µM*	?
O=C(CCNC(=O)c1ccc([N+](=O)[O-])cc1)Nc1cccc(S(=O)(=O)N2CCCCCC2)c1	-29%	-5%	56µM*	3	4%	·
SMILES	JMJD2A Tudor	L3MBTL1 inh	BAZ2B block	PI5P4K alpha inh	HP1b chromo inh	JMJD2E inh
COc1ccc(CNC(=O)CN2C(=O)NC3(CCCc4sccc43)C2=O)cc1OC (centres undefined)	-14%	-7%	-5%	-4	19%	·
C=CCNc1nc(-c2ccc3c(c2)OCCO3)cs1	?	·	·	-1	-8%	·
O=C(CSc1ncccn1)NCc1ccc(F)cc1	-7%	1%	·	·	31%	-1%
Cc1ccc(-c2c(C)n3c4c(=O)n(C)c(=O)n(C)c4nc3n2-c2cccc(O)c2)cc1	-7%	·	-8%	·	22%	·
O=C(NNc1cc(Cl)cc(Cl)c1)c1sccc1Cl	-27%	·	·	·	36%	·
CCCNC(=O)c1cnc(Sc2ncc(C(F)(F)F)cc2Cl)n1C	-3%	·	50µM*	-4	22%	8%
O=C(COC(=O)c1c2c(nc3ccccc13)/C(=C\c1ccco1)CC2)NC1CCCC1	?	·	·	-55*	?	·
COc1cc(OC)c(OC)cc1CN1CCN(Cc2ccco2)CC1	22µM*	5%	79µM*	-2	-11%	·
CN(C)C1(CNC(=O)COc2ccc([N+](=O)[O-])cc2)CCCCC1	-5%	·	-11%	·	32%	·
CCOc1ccc(-n2cc(-c3ccccc3)c3c(N4CCOCC4)ncnc32)cc1	-24%	-25%	25µM*	14	25%	?
Cc1ccc(S(=O)(=O)N/N=C/c2ccccc2O)cc1	-12%	·	-1%	10	25%	·
Nc1ccc(Nc2ccc([N+](=O)[O-])cc2[N+](=O)[O-])cc1	?	·	28µM*	-1	?	5%
COc1ccc(C)cc1NC(=O)c1ccc2nc(Cc3ccccc3)oc2c1	3%	·	29%	·	70%[57 µM]	·
O=c1c(Cc2c(F)cccc2Cl)c(O)ccn1C1CC1	-17%	1%[11.4 µM]	-20%	0	30%	6%
Cc1ccc(-c2csc(/C(C#N)=C(\O)CN3CCN(C(=O)c4ccco4)CC3)n2)cc1	79µM*	·	?	?	-17%	2%
CC(=O)Nc1ccc(NC(=O)CN2C(=O)CN(C)C(=O)c3ccccc32)cc1	-7%	·	-10%	·	29%	·
Oc1ccc(NCc2cccc(OCc3ccccc3)c2)cc1	50µM*	?	-29%	-21	?	4.5µM*
CCOC(=O)C1=C(COC(=O)CCNS(=O)(=O)c2ccc(C)c(C)c2)NC(=O)NC1C (centres undefined)	-4%	0%	9%	0	22%	·
CCOC(=O)[C@@H]1[C@H]2COc3ccccc3[C@@H]2N2C(=O)N(c3cccc(Cl)c3)C(=O)[C@@]12C	-19%	9%	-6%	4	0%	·
